Compound activity (PubChem)
HCV NS3h FP = HCV NS3 helicase inhibitors, primary screen, biochemical, fluorescence polarization, ChemBridge library; inhibition, % at 100 µM; NS3h Cy5-dT15 DNA binding; 1.6% of 16,000 active; Hepatitis C virus NS3 helicase;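 active = inhibition above the average over every tested compound plus 3 SD, cut at about 40% in these data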
Cy5 interf NS3h = Cy5 fluorescence quenchers or enhancers, artefact control for HCV NS3 helicase inhibitor project, biochemical, ChemBridge library, Cy5 readout | Cy5-dT15 DNA with NS3h, fluorescence interference; actives lie on both sides; signal over control mean, under 1 quenches | fluorescence interference ratio at 100 µM | 6% of 16,000 active;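 active = compound fluorescence over control fluorescence at most 0.8, a quencher, or at least a set upper limit, an enhancer; inactive = ratio between 0.8 and the set upper limit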
* = called active by the depositor. Hits are enriched below; roughly 6.8% of the tested compounds scored in any of these assays.

SMILES	HCV NS3h FP	Cy5 interf NS3h
Cc1cc(OCC(=O)Nc2cccnc2)cc(C)c1Cl	-10	0.8*
O=C1NC(=S)S/C1=C/c1ccc(OCc2cccc(C(=O)O)c2)cc1	46*	0.92
COc1ccccc1/C=N\N=C1/NC(=O)C(CC(=O)Nc2cccc(C)c2C)S1 (stereo unspecified)	15	1
CCCCOc1ccc(C(=O)NCC(C)c2ccccc2)cc1 (stereo unspecified)	7	0.9
O=C(NC(Cc1ccccc1)C(=O)Nc1ccccc1)OCc1ccccc1 (stereo unspecified)	5	0.68*
CCOC(=O)N(Cc1ccccc1)C(C(=O)O)C(C(=O)O)N(Cc1ccccc1)C(=O)OCC (stereo unspecified)	0	0.97
O=[N+]([O-])c1ccc(Cl)cc1NCCOc1ccc(F)cc1	21	0.69*
COc1ccc(C(O)=Cc2nc3ccccc3oc2=O)cc1	31	1.1
Cc1ccc(/C=C2/SC(=O)N(c3ccccc3)C2=O)cc1	18	0.97
CCOC(=O)COc1ccc2oc(C)c(C(=O)OC(C)C)c2c1	14	0.86
CCC1=NN(C(=O)c2ccccc2)C(O)(c2ccc(Br)cc2)C1 (stereo unspecified)	10	0.76*
COc1cc(/C=C2\C(=O)N(c3ccc(S(N)(=O)=O)cc3)N=C2C)cc(Cl)c1OCc1ccccc1	4	0.9
O=c1cc(-c2ccc([N+](=O)[O-])cc2)nc2cc(-c3cccc(F)c3)[nH]n12	4	1.1
CCN(CC)CCN1C(=O)C(O)=C(C(=O)/C=C/c2ccccc2)C1c1ccc(OC)cc1 (stereo unspecified)	26	1.2*
COCCNC(=O)CN(c1ccc(C)cc1)S(C)(=O)=O	0	1
CCc1ccc(OCC(=O)Nc2ccc3ccccc3c2)cc1	16	0.97
CCOc1ccc(N2C(=O)NC(=O)/C(=C\c3ccc(OCc4cccc(C(=O)O)c4)cc3)C2=O)cc1	28	1.1
Cc1ccc2[nH]c(O)c(N=Nc3ccc([N+](=O)[O-])cc3[N+](=O)[O-])c2c1Br	17	0.74*
CCOC(=O)C1=C(C)N=c2s/c(=C/c3ccc(I)o3)c(=O)n2C1c1ccccc1OC (stereo unspecified)	13	0.73*
CC(=O)Nc1ccc(NC(=O)c2ccc(C)cc2)cc1	4	1
CCc1ccc(N2C(=O)/C(=C/c3ccc(O)c(Cl)c3)C(=O)NC2=S)cc1	0	1.2
Cc1ccc(N2C(=O)NC(=O)/C(=C\c3ccc(Cl)cc3)C2=O)cc1	14	1
O=C(Nc1ccc(Br)cc1)C1CC(=O)N(c2ccc(Cl)cc2)C1 (stereo unspecified)	14	1.1
Cc1ccc(/C=C2N=C(/C=C/c3ccccc3)OC/2=O)s1	10	1.1
O=C(c1cnn2c(-c3ccccc3)cc(-c3ccccc3)nc12)N1CCOCC1	9	0.99
SMILES	HCV NS3h FP	Cy5 interf NS3h
CCOC(=O)/C(C#N)=C\c1c(C)c(C)c(/C=C(/C#N)C(=O)OCC)c(C)c1C	3	1
O=C(O)COc1ccc(N2C(=O)c3c(Cl)c(Cl)c(Cl)c(Cl)c3C2=O)cc1	10	0.95
O=[N+]([O-])c1ccc(-c2noc(-c3ccccc3Br)n2)cc1	-9	0.76*
O=C1CSC(=Nc2ccc(O)cc2)N1	4	0.99
CCOc1ccc(NC(=O)CSc2nc3ccccc3[nH]2)cc1	2	0.92
COC(=O)C(CCCC(C(=O)OC)C(=O)OC)C(=O)OC	2	0.68*
COC(=O)c1cc(NC(=O)c2cccc(OC(C)C)c2)cc(C(=O)OC)c1	-4	1.2
COc1ccc(CCNC(=O)CN(c2cccc([N+](=O)[O-])c2)S(=O)(=O)c2ccccc2)cc1OC	14	1
CCCC(=O)NS(=O)(=O)c1ccc(NS(=O)(=O)c2ccc(C)cc2)cc1	-1	1
Cc1c(OCc2ccccc2)ccc2c3c(c(=O)oc12)CCC3	10	1.1
Cc1ccc(NC(=O)c2ccco2)cc1NC(=O)c1ccccc1	9	0.78*
COc1ccccc1CNC(=O)c1ccc(CN(c2ccccc2)S(C)(=O)=O)cc1	7	0.97
Nc1nonc1-n1nnc(CN2CCCCCC2)c1CN1CCCCCC1	3	1.2*
Cc1ccc(NCCC(=O)c2cccc([N+](=O)[O-])c2)cc1Cl	9	1
COc1ccc(C(=O)c2ccccc2)c(OC)c1	-6	0.91
Cc1ccc(N=C2NC(=O)/C(=C\c3cccc(Br)c3)S2)cc1C	0	0.79*
O=C1C(Cl)=CC(=NS(=O)(=O)c2ccccc2)C=C1Br	32	0.66*
COc1ccccc1-c1c(C(F)(F)F)oc2cc(OC(=O)c3ccccc3C)ccc2c1=O	9	0.99
Cc1cc(Nc2cccc(O)c2)n2ncnc2n1	9	0.69*
COc1cc(SC)ccc1C(=O)N1CCCC(C)C1 (stereo unspecified)	5	1.1
CCOc1ccc(-c2cc(C)n3nc(C(=O)Nc4ccc(C(C)=O)cc4)cc3n2)cc1	4	0.67*
O=C(Nc1cccc(Cl)c1Cl)c1cc2nc(-c3ccc([N+](=O)[O-])cc3)cc(C(F)(F)F)n2n1	10	0.79*
COc1cc(-c2noc(-c3ccccc3C)n2)cc(OC)c1OC	16	0.9
Cc1ccoc1C(=O)Nc1ccccc1C(=O)O	-2	1
CCCC(=O)Nc1cc(OC)ccc1OC	16	0.74*
SMILES	HCV NS3h FP	Cy5 interf NS3h
COc1ccccc1CNC(=O)C(=O)Nc1cc(C)ccc1C	11	0.97
Cc1cc([N+](=O)[O-])c(-c2ccc(C=C3C(=O)c4ccccc4C3=O)o2)cc1Cl	6	1
CC(=O)N(C)CP(=O)(O)CCc1ccccc1	-7	1
CN(C)/C=C/C=C1\CC(=O)N(c2ccccc2)C1=O	8	0.89
CCCC(C)NC(=O)c1ccc([N+](=O)[O-])cc1 (stereo unspecified)	3	1
O=[N+]([O-])c1cccc(N=Cc2ccc[nH]2)c1	10	0.68*
COc1ccc(OC)c(NC(=O)CN(c2cccc([N+](=O)[O-])c2)S(=O)(=O)c2ccccc2)c1	20	0.67*
COc1cc(/C=C2/SC(=S)N(c3ccccc3)C2=O)ccc1OC(=O)c1cccc(C)c1	0	0.67*
COc1ccc(/C=C2/C(=O)N(c3ccccc3)N=C2C)c(OC)c1OC	11	0.9
CC(=O)Nc1ccccc1NC(=O)c1ccc(F)cc1	8	0.93
O=C1/C(=C\c2ccc(I)cc2)SC(=S)N1c1cccc(Cl)c1	8	1.1
Cc1cc(OCC(=O)Nc2ccc(O)c(-c3nc4ccccc4o3)c2)cc(C)c1Cl	9	1
Cc1ccc([N+](=O)[O-])cc1N1C(=O)C2C3C=CC(CC3)C2C1=O (stereo unspecified)	18	0.88
COc1ccc(NC(=O)CN(c2ccc(Br)cc2)S(C)(=O)=O)cc1	14	1.1
Cc1ccc(-c2nnc(Nc3ccc4c(c3)nc(C)n4C)c3ccccc23)cc1	5	0.71*
Cc1cc(C)cc(N2C(=O)NC(=O)/C(=C\c3ccc(Cl)cc3)C2=O)c1	14	1.1
O=C(O)CCCc1nc2ccccc2[nH]1	1	0.73*
